Several values for one entry are separate records, joined by “and”; a condition that tells them apart may be missing. Equal entries are not always repeated. Inconclusive results are not listed. A number with no mark means an inactive call. Activity calls are given as the source filed them. Unless noted, the call rests on the fitted dose curve; in most records, active means well fitted curve in the direction sought with a large enough effect in the repeat runs; inconclusive means weak or mixed curves; inactive means no such curve, though single readings can be large; an effect the other way counts as inactive or inconclusive.

Assay [1] concerns the target Cytochrome P450 2C9 (Homo sapiens) (UniProt P11712). The experiment in a line: Cytochrome P450 family 2 subfamily C member 9 (CYP2C9) small molecule antagonists: luciferase biochemical (cell-free) qHTS assay (AID 1645842). Further: nearly all actives have a fitted effect of over 55% in size. In short, it runs like this:
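P450-Glo CYP2C9 system: proluciferin substrate with enzyme in mix containing 0.4% BSA, 10 min at room temperature, then NADPH regeneration solution added and incubated 1 h at 37C. Detection reagent stopped reaction; luminescence read after 20 min as RLU.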
Background: In qHTS, concentration-response curves come from the screen itself.

Assay [2] is described as follows: Primary qHTS for inhibitors of nuclear receptor binding SET domain protein 2 (NSD2) in an isogenic RCH-ACV NSD2 p.E1099K mutant (9B) (AID 1645876; active means well fitted curve in the direction sought with a large enough effect; an effect the other way counts as inactive or inconclusive; further: nearly all actives have a fitted effect of over 70% in size).
Assay [3] is described as follows: Primary qHTS for inhibitors of nuclear receptor binding SET domain protein 2 (NSD2) in an RCH-ACV wild type WT cells (2C) (AID 1645877; active means well fitted curve in the direction sought with a large enough effect; an effect the other way counts as inactive or inconclusive; further: nearly all actives have a fitted effect of over 70% in size).
Assay [4] deals with N-terminal Xaa-Pro-Lys N-methyltransferase 1 (Homo sapiens) (UniProt Q9BV86). Kind of assay: Confirmatory qHTS for Inhibitors of N-terminal methyltransferase 1 (NTMT1): MTaseGlo Assay (AID 1645874; active means well fitted curve in the direction sought with a large enough effect; an effect the other way counts as inactive or inconclusive; further: nearly all actives have a fitted effect of over 65% in size). The gist of the method:
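MTase-Glo luminescence measured SAH formed by 125 nM NTMT1 from 100 uM SAM and 1 uM SPKRIA peptide over 30 min at room temperature, following 15 min compound preincubation. Percent inhibition against no-enzyme and DMSO controls gave 4-parameter Hill fits.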
Potency means the concentration at half of the fitted maximal effect.

Sequence of N-terminal Xaa-Pro-Lys N-methyltransferase 1 (Homo sapiens) (Q9BV86 whole entry, looked up): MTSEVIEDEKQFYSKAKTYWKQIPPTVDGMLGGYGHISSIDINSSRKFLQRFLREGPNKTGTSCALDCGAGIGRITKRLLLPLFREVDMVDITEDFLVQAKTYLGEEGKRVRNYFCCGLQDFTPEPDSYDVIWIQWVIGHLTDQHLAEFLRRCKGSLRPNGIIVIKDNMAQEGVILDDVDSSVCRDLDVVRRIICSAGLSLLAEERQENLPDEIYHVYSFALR
Sequence of Cytochrome P450 2C9 (Homo sapiens) (P11712 whole entry, looked up): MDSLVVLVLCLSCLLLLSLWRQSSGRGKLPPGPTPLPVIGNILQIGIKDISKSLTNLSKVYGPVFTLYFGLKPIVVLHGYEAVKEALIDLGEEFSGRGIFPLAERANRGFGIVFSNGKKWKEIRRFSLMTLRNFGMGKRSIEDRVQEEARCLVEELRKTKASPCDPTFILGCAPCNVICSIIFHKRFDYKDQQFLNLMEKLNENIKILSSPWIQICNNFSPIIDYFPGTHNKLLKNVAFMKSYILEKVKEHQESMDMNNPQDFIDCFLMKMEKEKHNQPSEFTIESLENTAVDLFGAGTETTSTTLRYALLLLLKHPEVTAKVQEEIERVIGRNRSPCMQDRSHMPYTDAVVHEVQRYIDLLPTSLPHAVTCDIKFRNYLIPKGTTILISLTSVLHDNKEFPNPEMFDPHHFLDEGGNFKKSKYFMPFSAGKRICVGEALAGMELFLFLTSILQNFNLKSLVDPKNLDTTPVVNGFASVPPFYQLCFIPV

On to `O=C(Nc1ccc(-n2nc(C(F)(F)F)cc2C(F)(F)F)cc1)c1ccncc1F`, for which the figures for the Potency in assay [1] and in assay [2] were 26.8 µM (active) and 20.5 µM (active), respectively.

With `CNC(C)C(=O)NC(C(=O)N1CCCC1C(=O)Nc1snnc1-c1ccccc1)C1CCCCC1` (stereo not drawn), the Potency result in assay [1] and in assay [2] was “inactive” in each case.

With `CCCCc1c(-c2ccc(OC)cc2)[nH]c2nccnc12`, the Potency result in assay [1] was “inactive”. Moreover, the Potency in assay [2] is 3.65 µM (active).

`CCN1CCN(Cc2ccc(C(=O)Nc3ccc(C)c(Oc4ccc5c(c4)CC(=O)N5)c3)cc2C(F)(F)F)CC1`: the Potency was 23.9 µM (active) in assay [1], 16.3 µM (active) in assay [2] and 16.3 µM (active) in assay [3].

`O=C(O)c1cc(N(Cc2ccc(C3CCCCC3)cc2)C(=O)c2ccc(Oc3ccccc3)cc2)ccc1O`: the Potency is 23.9 µM (active) in assay [1] and 30.8 µM (active) in assay [4].

In the case of `CC(C)(O)c1ccn2c(-c3ccc(F)c(-c4ccc(F)cc4C#N)c3)cnc2c1F`, in assay [1], the Potency was 0.756 µM (active).

`COc1ccc(NC(=O)c2ccc(-c3ccc(C(=N)N)cc3C)cc2)cc1N1CCN(C)CC1`: the Potency result in assay [1] and in assay [2] was “inactive” each time.

As to `O=C1NC(=O)C(c2cnc3ccccn23)=C1c1cn2c3c(cc(F)cc13)CN(C(=O)N1CCCCC1)CC2`, the Potency in assay [1] was 12 µM (active); in assay [2] it was 5.2 nM (active) and 9.3 nM (active).

For the molecule `O=C(Nc1cccc([N+](=O)[O-])c1)c1cccc(S(=O)(=O)N2CCCCCC2)c1`, the Potency in assay [1] is 6.01 µM (active).

Consider `CC1=C(C(=O)Nc2cc(Cl)ccc2Cl)C(c2ccco2)C2=C(CCCC2=O)N1` (stereo not drawn), for which, in assay [1], the Potency is 1.07 µM (active).

In the case of `CNc1ccc([N+](=O)[O-])c(Nc2ccc3[nH]ncc3c2)n1`, the Potency was 0.756 µM (active) in assay [1], 7.28 µM (active) in assay [2] and 7.28 µM (active) in assay [3].

With `Cc1cc(C)c2c(c1)C(N(Cc1cc(C(F)(F)F)cc(C(F)(F)F)c1)c1nnn(C)n1)CCCN2CC1CCC(C(=O)O)CC1` (stereo not drawn), the Potency in assay [1] was 10.7 µM (active).

Regarding `NCC1CCN(c2nccc(-c3ccc4ccccc4c3)n2)CC1`, the Potency in assay [1] is 0.849 µM (active); in assay [2], 1.86 µM (active).

Take `COc1cc(C(=O)NCC2(N(C)C)CCCC2)cc(OC)c1OCc1ccccc1`: in assay [1], the Potency entry is “inactive”.

Consider `O=C(Nc1ccccc1C(=O)Nc1ccc(CCO)cc1)c1ccc([N+](=O)[O-])cc1`, for which, in assay [1], the Potency result was “inactive”.

For the molecule `CC(C)c1ccccc1OC(=O)NCCc1ccc2ccccc2c1`, in assay [1], the Potency is 0.952 µM (active). The Potency entry in assay [2] and in assay [3] was “inactive” in each case.

On to `CC(C)(C)c1ccc(NC(=O)N2CCN(c3ncccc3Cl)CC2)cc1`, for which, in assay [1], the Potency is 6.01 µM (active).

As for `O=C(Nc1ccc(Cl)cc1)c1ccccc1NCc1ccncc1`, the Potency is 0.0379 µM (active) in assay [1] and 10.3 µM (active) in assay [2].

For the molecule `C=CC(=O)Nc1cccc(Nc2nc(Nc3ccc(OCCOC)cc3)ncc2F)c1`, the Potency is 3.38 µM (active) in assay [1] and 3.72 µM (active) in assay [2].

Consider `O=S(=O)(Nc1cc(Cl)c(Oc2cnc3ccccc3c2)c(Cl)c1)c1ccc(Cl)cc1Cl`, for which, in assay [1], the Potency is 3.01 µM (active).

With `NS(=O)(=O)c1ccc(N2N=C(c3ccccc3)CC2c2ccccc2)cc1` (stereo not drawn), the Potency in assay [1] was 10.7 µM (active).

As for `COc1ccc2nc(-c3cc(OC)c(OC)c(OC)c3)cc(C(=O)NCC(=O)Nc3ccc(C(C)=O)cc3)c2c1`, the Potency was 7.56 µM (active) in assay [1] and 12.9 µM (active) in assay [2]. The Potency entry in assay [4] is “inactive”.

With `OC(CC1c2ccccc2-c2cncn21)C1CCCCC1` (stereo not drawn), the Potency was 2.68 µM (active) in assay [1] and 23 µM (active) in assay [2].

`CCCCc1ccc(NS(=O)(=O)c2ccc(F)cc2)cc1`: the Potency in assay [1] was 1.69 µM (active).

Regarding `CN(c1ccc(NC(=O)Nc2ccccc2)cc1)S(=O)(=O)c1cnn(-c2ccc(F)cc2)c1`, the Potency was 0.425 µM (active) in assay [1], 20.5 µM (active) in assay [2] and 16.3 µM (active) in assay [3].

For the molecule `COc1ccc2cc3c(NC(=O)c4ccco4)nn(C)c3nc2c1`, the Potency in assay [1] is 15.1 µM (active). Further, the Potency entry in assay [4] was “inactive”.

`CCc1cc2c(cc1CC)CC(NCC(O)c1ccc(O)c3[nH]c(=O)ccc13)C2` (stereo not drawn): the Potency result in assay [1] is “inactive”.

With `O=C(Nc1ccc(N2C(=O)[C@@H]3[C@H](C2=O)[C@@H]2C=C[C@H]3C2)c(Cl)c1)c1ccccn1`, in assay [1], the Potency was 12 µM (active).

`CCOc1cccc(NC(=O)c2ccc(N3CCCC3)c(C(F)(F)F)c2)c1`: the Potency result in assay [1] is “inactive”.

On to `CN1CCN(C2=Nc3ccccc3Nc3ccc(Cl)cc32)CC1`, for which the Potency in assay [1] was 13.5 µM (active).

`COc1ccc(S(=O)(=O)Nc2cc(Cl)cc(Cl)c2OC)cc1N1CCNCC1`: the Potency in assay [1] is 12 µM (active); in assay [2], 20.5 µM (active).

On to `CCCn1cc2c(nc(NC(=O)Nc3ccc(OC)cc3)n3nc(-c4ccco4)nc23)n1`, for which the Potency in assay [1] was 6.01 µM (active).

Consider `OC1CCC(Nc2nc(-c3ccccc3)nc3[nH]ccc23)CC1` (stereo not drawn), for which the Potency in assay [1] was 2.68 µM (active).

Consider `COc1ccc(N(C(=O)Nc2c(C)cccc2C)c2cc(Nc3ccc(N4CCN(C)CC4)cc3)ncn2)c(OC)c1`, for which the Potency in assay [1] is 13.5 µM (active); in assay [2] it was 10.3 µM (active).

With `COc1ccc2nccc(C(=O)CC[C@@H]3CCN(CC#Cc4cc(F)cc(F)c4F)C[C@@H]3C(=O)O)c2c1`, the Potency in assay [1] is 7.56 µM (active).

With `O=C(Nc1ccc2[nH]nc(-c3ccncc3)c2c1)[C@@H]1CCN(CC(=O)N2CCN(c3ccc(-c4ncccn4)cc3)CC2)C1`, the Potency in assay [1] is 6.74 µM (active) and 1.69 µM (active); in assay [2] it was 9.16 µM (active) and 14.8 µM (active); in assay [3] it was 10.3 µM (active) and 11.8 µM (active).

Turning to `CNC(=O)COC(=O)N1CCC(CCc2ccc(Cl)cc2)CC1`, the Potency in assay [1] was 21.3 µM (active).

With `COc1cc2c(cc1NS(=O)(=O)c1ccc(Br)cc1C)n(C)c(=O)n2C`, the Potency in assay [1] is 1.69 µM (active); in assay [2] it was 7.28 µM (active).

`CCc1ccc(-c2nc(CSCC(=O)NCCc3ccccc3)c(C)o2)cc1`: the Potency in assay [1] is 8.49 µM (active).

With `FC(F)(F)c1ccccc1-c1cc(C(F)(F)F)c2nc(C3=NOC4(CCCCC4)C3)[nH]c2c1`, the Potency entry in assay [1] was “inactive”. The Potency is 18.3 µM (active) in assay [2] and 14.5 µM (active) in assay [3].

Source of the values: PubChem BioAssay (NCATS).
